Where “and” joins values, the source holds several entries; their conditions need not be identical. Equal entries are not always repeated. The panel holds about 79,000 compounds, 15% with a hit somewhere; the sample as a whole holds those more often. Some structures have more than one record in an assay (separate samples or runs), and their calls can disagree. Calls of active or inactive are those of the source. Rule as the data show it: active = growth inhibition above about 70%; inactive = the rest.
Assays:
[1] = NCI Yeast Anticancer Drug Screen. Data for the sgs1 strain (AID 173);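 also: 0% = growth of vehicle-only control cultures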; settings: S. cerevisiae sgs1 mutant, stronger effect = higher value
Method in brief: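 Strain with an altered DNA repair or cell cycle pathway exposed to compound. Growth then measured. Value = inhibition versus vehicle control.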

[2] = NCI Yeast Anticancer Drug Screen. Data for the mlh1 rad18 strain (AID 175); settings: S. cerevisiae mlh1 rad18 strain growth inhibition, stronger effect = higher value
Method in brief: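 A repair-deficient yeast strain is exposed to test compound, and growth is scored relative to vehicle-treated controls.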

[3] = NCI Yeast Anticancer Drug Screen. Data for the rad18 strain (AID 177); settings: S. cerevisiae rad18 mutant growth inhibition, stronger effect = higher value
Method in brief: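 DNA-repair-defective yeast; compound treatment; growth inhibition scored against vehicle.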

[4] = NCI Yeast Anticancer Drug Screen. Data for the rad52 strain (AID 147);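 also: 0% = growth of vehicle-treated control cultures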; settings: S. cerevisiae rad52 mutant growth inhibition, stronger effect = higher value
Method in brief: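 Growth of repair-deficient yeast cells was compared between compound-treated and vehicle-treated cultures to give percent inhibition.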

[5] = NCI Yeast Anticancer Drug Screen. Data for the wt1 strain (AID 149);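 also: 0% = growth of vehicle-treated wt1 cultures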; settings: S. cerevisiae wt1 strain (SPY 50644) growth inhibition, stronger effect = higher value
Method in brief: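 Yeast wt1 strain exposed to compounds; growth inhibition measured relative to vehicle-treated controls.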

[6] = NCI Yeast Anticancer Drug Screen. Data for the rad50 strain (AID 155);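 also: 0% = growth of vehicle-only cultures of the same strain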; settings: S. cerevisiae rad50 strain growth inhibition, stronger effect = higher value
Method in brief: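 Yeast carrying a defined DNA repair defect were exposed to test compounds, and growth was compared with vehicle-treated controls to give percent inhibition.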

[7] = NCI Yeast Anticancer Drug Screen. Data for the mec2-1 strain (AID 157); settings: S. cerevisiae mec2-1 strain, stronger effect = higher value
Method in brief: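 Compounds were applied to mec2-1 yeast cells. Their growth was then compared with that of vehicle-treated cultures to give growth inhibition.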

[8] = NCI Yeast Anticancer Drug Screen. Data for the rad14 strain (AID 159);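 also: 0% = growth of vehicle-treated control cultures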; settings: S. cerevisiae rad14 strain growth inhibition, stronger effect = higher value
Method in brief: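 Yeast cells carrying a defined DNA-repair defect were exposed to compounds, and growth inhibition was calculated relative to vehicle-treated control cultures.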

[9] = NCI Yeast Anticancer Drug Screen. Data for the sgs1 mgt1 strain (AID 161);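 also: 0% = growth of cultures given vehicle only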; settings: S. cerevisiae sgs1 mgt1 strain, stronger effect = higher value
Method in brief: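 Percent growth inhibition was derived by comparing compound-exposed mutant yeast with vehicle-exposed cultures. The strain carries alterations in DNA damage repair.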

[10] = NCI Yeast Anticancer Drug Screen. Data for the CLN2oe strain (AID 163);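 also: 0% = growth of vehicle-only control cultures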; settings: S. cerevisiae CLN2oe strain, stronger effect = higher value
Method in brief: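 Cells of an engineered yeast line with disturbed cell-cycle regulation are treated with compound. Inhibition of growth is then calculated relative to the vehicle-treated reference.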

[11] = NCI Yeast Anticancer Drug Screen. Data for the cln2 rad14 strain (AID 165);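 also: 0% = growth equal to vehicle treated cultures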; settings: S. cerevisiae cln2 rad14 strain, stronger effect = higher value
Method in brief: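 Strain: cln2 rad14 yeast, altered in cell cycle control and DNA damage repair. Read-out: growth inhibition vs vehicle.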

[12] = NCI Yeast Anticancer Drug Screen. Data for the bub3 strain (AID 167); settings: S. cerevisiae bub3 mutant strain, stronger effect = higher value
Method in brief: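 Compounds were applied to a genetically altered yeast strain carrying a cell-cycle control defect. Growth inhibition was scored against vehicle-treated controls.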

[13] = NCI Yeast Anticancer Drug Screen. Data for the wt2 strain (AID 169);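 also: 0% = growth of vehicle-treated yeast cultures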; settings: S. cerevisiae wt2 strain growth inhibition, stronger effect = higher value
Method in brief: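 Growth of compound-treated yeast is measured and expressed as inhibition relative to vehicle-only controls.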

[14] = NCI Yeast Anticancer Drug Screen. Data for the mlh1 strain (AID 171);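 also: 0% = growth of vehicle-treated control cultures of the same strain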; settings: S. cerevisiae mlh1 strain growth inhibition, stronger effect = higher value
Method in brief: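 Test agents were incubated with yeast bearing a defined DNA damage repair or cell cycle control alteration; values are growth inhibition normalised to vehicle-treated cultures.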

[15] = at 5.0 µM (retest, dose inferred, filed as 0.5)
[16] = at 50.0 µM (retest, dose inferred, filed as 5.0)

Measured: growth inhibition

C/C(=N\O)c1ccc2ccc3ccccc3c2c1
active: [1]; at 33.0 µM 80% | [1]; at 100.0 µM 95% | [2]; at 50.0 µM 96.2% and 82.8% | [3]; at 33.0 µM 92% | [3]; at 100.0 µM 94%
75% (active) and 64% (inactive): [2]; [16]
inactive: [1]; at 1.2 µM -2% | [1]; at 3.7 µM -3% | [1]; at 11.0 µM 33% | [2]; [15] -113% and 3% | [3]; at 1.2 µM 5% | [3]; at 3.7 µM 13% | [3]; at 11.0 µM 52%

CC1=C(O)C(=O)C=C2C1=CC=C1[C@@]2(C)CCC2(C)[C@@H]3C[C@@H](C)C(=O)C[C@]3(C)CC[C@]12C (stereo partly specified)
inactive: [4]; at 1.2 µM 41% | [4]; at 3.7 µM 58% | [5]; at 1.2 µM 9% | [5]; at 3.7 µM 8% | [6]; at 1.2 µM 11% | [6]; at 3.7 µM 28% | [6]; [15] 4% | [7]; at 1.2 µM 5% | [7]; at 3.7 µM 24% | [7]; [15] 4% | [8]; at 1.2 µM -26% | [8]; at 3.7 µM -13% | [9]; [15] 16% | [10]; at 1.2 µM -13% | [10]; at 3.7 µM 10% | [11]; [15] 35% | [12]; at 1.2 µM -19% | [12]; at 3.7 µM -6% | [12]; [15] 38% | [13]; at 1.2 µM 0% | [13]; at 3.7 µM 0% | [14]; at 1.2 µM 14% | [14]; at 3.7 µM 31% | [1]; at 1.2 µM 17% | [1]; at 3.7 µM 42% | [2]; [15] 41% | [3]; at 1.2 µM 9% | [3]; at 3.7 µM 28%
active: [4]; at 11.0 µM 98% | [4]; at 33.0 µM 98% | [4]; at 100.0 µM 96% | [5]; at 11.0 µM 96% | [5]; at 33.0 µM 97% | [5]; at 100.0 µM 96% | [6]; at 11.0 µM 96% | [6]; at 33.0 µM 97% | [6]; [16] 97% | [6]; at 50.0 µM 88.3% | [6]; at 100.0 µM 97% | [7]; at 11.0 µM 97% | [7]; at 33.0 µM 98% | [7]; [16] 99% | [7]; at 50.0 µM 90.5% | [7]; at 100.0 µM 96% | [8]; at 11.0 µM 94% | [8]; at 33.0 µM 97% | [8]; at 100.0 µM 95% | [9]; [16] 96% | [9]; at 50.0 µM 87.3% | [10]; at 11.0 µM 98% | [10]; at 33.0 µM 98% | [10]; at 100.0 µM 95% | [11]; [16] 97% | [11]; at 50.0 µM 86.5% | [12]; at 11.0 µM 96% | [12]; at 33.0 µM 97% | [12]; [16] 97% | [12]; at 50.0 µM 87.9% | [12]; at 100.0 µM 96% | [13]; at 11.0 µM 93% | [13]; at 33.0 µM 97% | [13]; at 100.0 µM 96% | [14]; at 11.0 µM 95% | [14]; at 33.0 µM 98% | [14]; at 100.0 µM 96% | [1]; at 11.0 µM 96% | [1]; at 33.0 µM 97% | [1]; at 100.0 µM 96% | [2]; [16] 97% | [2]; at 50.0 µM 88.2% | [3]; at 11.0 µM 96% | [3]; at 33.0 µM 98% | [3]; at 100.0 µM 97%
